Data as given in ChEMBL document CHEMBL3433997, “St. Jude Leishmania screening dataset” (2016).

How the values were obtained:
Format in all cases: functional
[1] = target: Solute carrier family 2, facilitated glucose transporter member 1 (Homo sapiens) (UniProt P11166); experiment: ST_JUDE_LEISH: Cytotoxicity at 2uM final concentration against transgenic Leishmania Mexicana promastigotes LmGLUT1 that are glucose transport deficient and complemented with the human glucose transporter GLUT1. Activity is measured by DNA content using SYBR green in vitro
[2] = target: Hexose transporter 1 (Plasmodium falciparum) (UniProt O97467); experiment: ST_JUDE_LEISH: Cytotoxicity at 2uM final concentration against transgenic Leishmania Mexicana promastigotes LmPfHT that are glucose transport deficient and complemented with the Plasmodium falciparum hexose transporter. Activity is measured by DNA content using SYBR green in vitro
[3] = target: Glucose transporter (Leishmania mexicana) (UniProt O61059); experiment: ST_JUDE_LEISH: Cytotoxicity at 2uM final concentration against transgenic Leishmania Mexicana promastigotes LmGT2 that are glucose transport deficient and complemented with the L. Mexicana glucose transporter 2. Activity is measured by DNA content using SYBR green in vitro

Chain of Solute carrier family 2, facilitated glucose transporter member 1 (Homo sapiens) (P11166 whole entry): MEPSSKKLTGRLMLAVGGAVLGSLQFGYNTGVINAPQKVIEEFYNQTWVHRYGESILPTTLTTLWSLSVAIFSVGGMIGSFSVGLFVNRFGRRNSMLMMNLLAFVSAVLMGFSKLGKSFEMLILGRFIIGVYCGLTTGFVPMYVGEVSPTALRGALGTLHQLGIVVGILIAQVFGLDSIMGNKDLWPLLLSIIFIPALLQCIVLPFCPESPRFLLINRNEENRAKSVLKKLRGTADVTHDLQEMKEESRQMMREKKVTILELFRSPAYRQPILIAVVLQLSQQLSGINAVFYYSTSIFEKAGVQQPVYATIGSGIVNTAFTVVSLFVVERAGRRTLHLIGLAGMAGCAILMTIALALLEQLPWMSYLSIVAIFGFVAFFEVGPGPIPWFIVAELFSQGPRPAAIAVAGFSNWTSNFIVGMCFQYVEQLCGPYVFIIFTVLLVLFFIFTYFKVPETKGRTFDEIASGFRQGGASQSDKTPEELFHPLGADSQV

SMILES	inhibition [1] [%]	inhibition [2] [%]	inhibition [3] [%]
COc1cccc(CN2CCCC(CCC(=O)Nc3ccc(C(F)(F)F)cc3)C2)c1O (stereo not drawn)	1.04	2.12	1.85
N=C(N)CCN(Cc1ccccc1)c1ccc(Cl)cc1	-1.51	-1.28	-1.35
FC(F)(F)c1ccc2[nH]c(-c3ccc(-c4ccc(CNCC5CCCO5)cc4)s3)nc2c1 (stereo not drawn)	-1.55	0.38	-1.62
Cc1ccc(CCNCC(O)c2cccc(C(F)(F)F)c2)cc1 (stereo not drawn)	0.25	1.08	1.78
CCc1ccc(O)c(-c2cc(C(=O)Nc3cccnc3)[nH]n2)c1	1.69	0.53	2.29
COc1ccc2nccc(N3CCC(O)(CCNCc4ccc5c(n4)NC(=O)CS5)CC3)c2n1	7.13	8.14	7.92
CCN1CCN(c2cc(C)c3cc(NC(=O)c4ccc(OC)c([N+](=O)[O-])c4)ccc3n2)CC1	2.21	2.42	2.13
O=C(NCCCCN1CCC(c2ccc3ccccc3c2)CC1)c1ccc(NC(=O)c2ccc(Cl)cc2)cc1	2.27	4.42	4.1
COC(=O)c1cc(OC2CCOC2=O)cc2c1OC(C)(C)O2 (stereo not drawn)	10.9	12.7	8.43
CCC(CC)N1C(=O)C(c2ccccc2)(c2ccccc2)N=C1N	1.48	3.51	1.61
Cc1cc(N2CCOCC2)nc(Nc2ccc(NC(=O)Nc3ccc(F)cc3)cc2)n1	-0.56	-2.91	1.66
Nc1c(Cl)cc(C(O)CNCCCCCCOCCc2ccc(CO)s2)cc1Cl (stereo not drawn)	2.77	1.49	2.21
C=C(C)CSc1nc2c(c(=O)n1Cc1ccco1)C1(CCCCC1)Cc1ccccc1-2	3.67	3.16	4.72
CCN(CC)CCCNc1c2ccccc2nc2ccccc12	23.4	22.3	16.5
Cc1ccc(CN2CCCN(Cc3cccc(NC(=O)c4cc5ccccc5s4)c3)CC2)cc1	-0.92	-0.94	-2.83
COc1ccc2nccc([C@@H](O)CN3CCC(NCc4nc5c(C#N)cccc5[nH]4)CC3)c2c1	3.6	3.33	3.84
c1ccc(-n2ncc(CNCc3ccc(-c4ccc(-c5nc6ccccc6[nH]5)s4)cc3)n2)cc1	2.35	2.45	0.43
Oc1ccc2[nH]c(-c3cccc(F)c3)nc2c1CN1CCCC1	4.75	3.49	1.21

SMILES	inhibition [1] [%]	inhibition [2] [%]	inhibition [3] [%]
N#Cc1cccc(-c2ccc(C(=O)Nc3ccc4c(c3)CCN(C3CCC3)CC4)cn2)c1	7.62	4.8	5.26
O=[N+]([O-])c1cccc(CNC2CCN(Cc3ccc(Cl)c(Cl)c3)CC2)c1	7.37	4.47	7.35
CCCCCCN1CCCN(Cc2ccc(C(=O)Nc3ccc(C(C)C)cc3)cc2)CC1	5.84	7.26	4.28
Nc1ncc(-c2cccc(OCc3ccccc3)c2)cc1-c1nnc2ccc(Cl)nn12	1.7	1.29	2.15
CC(CNC(=O)C(c1cc2ccccc2o1)N1CCN(C(c2ccccc2)c2ccccc2)CC1)c1ccccc1 (stereo not drawn)	3.49	3.31	3.92
COc1ccccc1CCNc1ncc(F)c(N[C@@H](Cc2ccccc2)C(=O)NCCc2ccccc2)n1	0.53	-0.37	0.24
COc1ccc(NC(=O)[C@H](Cc2ccccc2)Nc2nc(NCCN3CCCC3)ncc2C)cc1	1.71	2.57	3.02
CC1CCCCC1N(C)C1CCN(CCCNC(=O)C=Cc2ccc(Cl)cc2Cl)CC1 (stereo not drawn)	-1.12	-1.99	1.66
O=C(Nc1cccc(Cl)c1Cl)NC1CCN(Cc2cccc(O)c2)CC1	3.63	2.13	2.32
COc1cc2nc(NCCn3cccn3)nc(NCCc3ccccc3)c2cc1OC	7.22	3.02	6.96
COc1ccc(N2CCN(CCCCNCc3ccc(NC(=O)c4cc(Cl)cc(Cl)c4)cc3)CC2)c(OC)c1	3.33	2.32	1.31
CN(C)C(=S)N/N=C1/C(=O)Nc2ccccc21	3.54	1.92	1.43
CN(C)CCOc1ccc2c(=O)cc(CCc3cccc(F)c3F)n(CC(=O)N(C)Cc3ccc(-c4ccc(C(F)(F)F)cc4)cc3)c2c1	-1.05	-0.55	0.06
Cc1cccc2nc(-c3ccc(-c4ccc(CNCc5cnn(-c6ccccc6)n5)cc4)cc3)[nH]c12	1.08	1.39	1.19
Nc1c(Cl)cc(C(O)CNCCCCCOCCc2ccccc2)cc1C(F)(F)F (stereo not drawn)	8.73	4.17	-2.01
COCCOc1cc(C)c(C2CCN(CCCCNC(=O)c3ccc(NC(=O)c4ccc(Cl)cc4)cc3)CC2)cc1C	8.26	7.14	8.98
COc1ccc(-c2ccc(NC(=O)c3cccs3)cc2)cc1CN1CCCN(C)CC1	3.24	3.15	-1.12
CCCCCCCN1CC[C@@H](C[C@H](N)Cc2ccnc3ccc(OC)cc23)[C@@H](CC)C1	0.24	-1.97	0.03
